The panel holds about 79,000 compounds, 15% with a hit somewhere; the sample as a whole holds those more often. Calls of active or inactive are those of the source. No stated cut-off is given here; in the data, active means growth inhibition above about 70%; inactive means the rest.
Experiments:
[1] = NCI Yeast Anticancer Drug Screen. Data for the rad52 strain (AID 147);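 further: 0% = growth of vehicle-treated control cultures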; settings: S. cerevisiae rad52 mutant growth inhibition, stronger effect = higher value
How it was run: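 Measured: yeast growth inhibition. System: strain with a defined DNA damage repair alteration. Reference: vehicle-treated control cultures.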

[2] = NCI Yeast Anticancer Drug Screen. Data for the wt1 strain (AID 149);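 further: 0% = growth of vehicle-treated wt1 cultures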; settings: S. cerevisiae wt1 strain (SPY 50644) growth inhibition, stronger effect = higher value
How it was run: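 Growth inhibition read against vehicle controls after compound exposure of the wt1 yeast strain.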

[3] = NCI Yeast Anticancer Drug Screen. Data for the rad50EPP+ strain (AID 151);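 further: 0% = growth of vehicle-treated control cultures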; settings: S. cerevisiae rad50 mutant strain, stronger effect = higher value
How it was run: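 One strain with a rad50 alteration (rad50EPP+) was compound-treated, its growth then compared to that of vehicle controls.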

[4] = NCI Yeast Anticancer Drug Screen. Data for the mgt1 strain (AID 153); settings: S. cerevisiae mgt1 mutant growth inhibition, stronger effect = higher value
How it was run: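 After exposure of the mgt1 yeast mutant to compound, growth was measured and reported as inhibition compared with vehicle controls.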

[5] = NCI Yeast Anticancer Drug Screen. Data for the rad50 strain (AID 155);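 further: 0% = growth of vehicle-only cultures of the same strain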; settings: S. cerevisiae rad50 strain growth inhibition, stronger effect = higher value
How it was run: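 Readout: growth inhibition relative to vehicle-treated cultures. Compound exposure was carried out in a genetically defined yeast strain deficient in DNA damage repair.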

[6] = NCI Yeast Anticancer Drug Screen. Data for the mec2-1 strain (AID 157); settings: S. cerevisiae mec2-1 strain, stronger effect = higher value
How it was run: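 Test agents were screened against the mec2-1 yeast strain, with defined DNA repair or cell cycle alteration. Growth was scored as inhibition against vehicle-only controls.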

[7] = NCI Yeast Anticancer Drug Screen. Data for the rad14 strain (AID 159);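 further: 0% = growth of vehicle-treated control cultures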; settings: S. cerevisiae rad14 strain growth inhibition, stronger effect = higher value
How it was run: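 Growth inhibition vs vehicle controls; genetically altered yeast strain (DNA damage repair defect) treated with test compounds.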

[8] = NCI Yeast Anticancer Drug Screen. Data for the sgs1 mgt1 strain (AID 161);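 further: 0% = growth of cultures given vehicle only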; settings: S. cerevisiae sgs1 mgt1 strain, stronger effect = higher value
How it was run: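 Test agents were incubated with a DNA-repair-mutant yeast strain. Growth was then read and compared against vehicle-treated controls.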

[9] = NCI Yeast Anticancer Drug Screen. Data for the CLN2oe strain (AID 163);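 further: 0% = growth of vehicle-only control cultures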; settings: S. cerevisiae CLN2oe strain, stronger effect = higher value
How it was run: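 Here, growth inhibition in a cell-cycle-altered yeast strain after compound exposure was quantified against vehicle control growth.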

[10] = NCI Yeast Anticancer Drug Screen. Data for the cln2 rad14 strain (AID 165);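 further: 0% = growth equal to vehicle treated cultures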; settings: S. cerevisiae cln2 rad14 strain, stronger effect = higher value
How it was run: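 Growth of compound-exposed yeast (cln2 rad14 genotype) measured and expressed as inhibition relative to vehicle.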

[11] = NCI Yeast Anticancer Drug Screen. Data for the bub3 strain (AID 167); settings: S. cerevisiae bub3 mutant strain, stronger effect = higher value
How it was run: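 Readout: yeast growth inhibition, expressed relative to vehicle-only wells. The test organism is a mutant strain from a panel with lesions in DNA repair or checkpoint genes.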

[12] = NCI Yeast Anticancer Drug Screen. Data for the wt2 strain (AID 169);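 further: 0% = growth of vehicle-treated yeast cultures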; settings: S. cerevisiae wt2 strain growth inhibition, stronger effect = higher value
How it was run: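 Genetically defined yeast strains from a DNA-repair/cell-cycle panel were used. Compound-exposed yeast growth was measured, and the inhibition was calculated relative to vehicle treatment.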

[13] = NCI Yeast Anticancer Drug Screen. Data for the sgs1 strain (AID 173);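 further: 0% = growth of vehicle-only control cultures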; settings: S. cerevisiae sgs1 mutant, stronger effect = higher value
How it was run: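 Relative growth inhibition, referenced to vehicle, was determined in a yeast strain with a defined alteration affecting DNA damage repair or cell cycle control after compound exposure.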

[14] = NCI Yeast Anticancer Drug Screen. Data for the mlh1 rad18 strain (AID 175); settings: S. cerevisiae mlh1 rad18 strain growth inhibition, stronger effect = higher value
How it was run: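 In this whole-cell yeast screen, a strain with altered DNA damage repair is challenged with compound, and its growth is measured against matched vehicle-treated controls.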

[15] = NCI Yeast Anticancer Drug Screen. Data for the rad18 strain (AID 177); settings: S. cerevisiae rad18 mutant growth inhibition, stronger effect = higher value
How it was run: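 Screen uses a yeast strain with a defined lesion in DNA damage repair; compound effect is read as loss of growth compared to untreated vehicle cultures.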

[16] = at 5.0 µM (retest, dose inferred, filed as 0.5)
[17] = at 50.0 µM (retest, dose inferred, filed as 5.0)

Measured: growth inhibition

O=C(CCCN1CCC2(CC1)CC(=O)N(N1CCCCCC1)C2=O)c1ccc(F)cc1
inactive: [1]; at 1.2 µM 23% | [1]; at 3.7 µM 34% | [1]; at 11.0 µM 46% | [1]; at 33.0 µM 53% | [1]; at 100.0 µM 65% | [2]; at 1.2 µM 11% | [2]; at 3.7 µM 24% | [2]; at 11.0 µM 25% | [2]; at 33.0 µM 34% | [2]; at 100.0 µM 41% | [3]; at 1.2 µM -2% | [3]; at 3.7 µM -2% | [3]; at 11.0 µM -1% | [3]; at 33.0 µM -1% | [3]; at 100.0 µM 0% | [4]; at 1.2 µM 32% | [4]; at 3.7 µM 45% | [4]; at 11.0 µM 67% | [5]; at 1.2 µM 29% | [5]; at 3.7 µM 26% | [5]; [16] 14% | [5]; at 11.0 µM 33% | [5]; at 33.0 µM 49% | [5]; [17] 46% | [5]; at 100.0 µM 61% | [6]; at 1.2 µM 25% | [6]; at 3.7 µM 28% | [6]; [16] 13% | [6]; at 11.0 µM 31% | [6]; at 33.0 µM 40% | [6]; [17] 41% | [6]; at 50.0 µM 45.8% | [6]; at 100.0 µM 45% | [7]; at 1.2 µM 45% | [7]; at 3.7 µM 51% | [7]; at 11.0 µM 64% | [8]; [16] 45% | [9]; at 1.2 µM 49% | [9]; at 3.7 µM 45% | [9]; at 11.0 µM 58% | [10]; [16] 63% | [11]; at 1.2 µM 40% | [11]; at 3.7 µM 41% | [11]; [16] 36% | [11]; at 11.0 µM 51% | [11]; at 33.0 µM 61% | [11]; [17] 41% | [11]; at 100.0 µM 66% | [12]; at 1.2 µM 20% | [12]; at 3.7 µM 32% | [12]; at 11.0 µM 41% | [12]; at 33.0 µM 53% | [12]; at 100.0 µM 68% | [13]; at 1.2 µM 43% | [13]; at 3.7 µM 45% | [13]; at 11.0 µM 65% | [14]; [16] 25% | [14]; [17] 56% | [15]; at 1.2 µM 29% | [15]; at 3.7 µM 49% | [15]; at 11.0 µM 57% | [15]; at 33.0 µM 66% | [15]; at 100.0 µM 65%
active: [4]; at 33.0 µM 75% | [4]; at 100.0 µM 89% | [5]; at 50.0 µM 80.8% | [7]; at 33.0 µM 73% | [7]; at 100.0 µM 87% | [8]; [17] 74% | [8]; at 50.0 µM 84.4% | [9]; at 33.0 µM 71% | [9]; at 100.0 µM 79% | [10]; [17] 82% | [10]; at 50.0 µM 72% | [11]; at 50.0 µM 73.3% | [13]; at 33.0 µM 73% | [13]; at 100.0 µM 77% | [14]; at 50.0 µM 76%

— PubChem BioAssay (NCI)
